High-throughput results deposited in PubChem BioAssay by ICCB-Longwood Screening Facility, Harvard Medical School.
PV pol inh: poliovirus RdRp elongation inhibitors, primary screen, biochemical, fluorescence polarization, total intensity. poliovirus polymerase elongation; active compounds read low. % elongation, % (compound at 16.7 µg/mL). 150,000 tested, 0.66% active. AID 588519, 2011; in the data active means % elongation below about 90%
MenB inh: M. tuberculosis MenB inhibitors, primary screen, biochemical, absorbance. 1,4-dihydroxy-2-naphthoyl-CoA synthase (Mycobacterium tuberculosis (strain ATCC 25618 / …. MenB enzyme assay, absorbance read-out. inhibition, % (test concentration not listed). 100,000 tested, 0.43% active; in the data active means inhibition above about 21%, passing the limit was not always enough
Target sequence (P9WNP5 whole entry, looked up): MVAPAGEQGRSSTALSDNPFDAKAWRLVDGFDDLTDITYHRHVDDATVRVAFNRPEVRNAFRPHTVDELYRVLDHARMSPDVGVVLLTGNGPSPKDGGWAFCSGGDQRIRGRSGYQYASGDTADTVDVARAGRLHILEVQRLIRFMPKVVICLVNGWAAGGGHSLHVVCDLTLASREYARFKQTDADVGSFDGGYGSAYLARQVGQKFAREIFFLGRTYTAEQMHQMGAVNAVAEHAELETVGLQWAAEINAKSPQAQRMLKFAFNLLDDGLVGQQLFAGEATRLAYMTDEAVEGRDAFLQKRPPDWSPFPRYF
AID504770: growth inhibition of E. coli YBA685, primary screen, V. cholerae RctB inhibitors; E. coli YBA685 rctB-dependent plasmid, OD600 growth, 3 h; active compounds read low; z-score (test concentration not listed); 130,000 tested, 0.27% active; AID 504770, 2011; in the data active means z-score below about -2, passing the limit was not always enough
Mtb MbtI inh: MbtI salicylate synthase inhibitors, primary screen, biochemical, fluorescence intensity. 100,000 tested, 0.89% active. purified MbtI enzyme, fluorescence intensity read-out. inhibition, % (concentration not given with the values). AID 493033, 2011; in the data active means inhibition mostly above about 56%, no sharp cut-off; inactive means mostly below about 77%
An asterisk follows results filed as active; . = no result given; ! = not confirmed by another sample. Hits are enriched below; roughly 1.5% of the tested compounds scored in any of these assays.

SMILES | PV pol inh | MenB inh | AID504770 | Mtb MbtI inh
COC(=O)c1nnn(-c2nonc2N)c1CSC#N | 102.0 | 4.5 | -0.05 | 74.2*
CCc1ccc(CN2CCN(CC)CC2)cc1 | 102.0 | 34.6* | 0.85 | 0.9
Cc1nc(-c2c[nH]c3ccccc23)c(C)s1 | 73.0* | -15.1 | -1.05 | .
CCCNC(=O)CSc1nc2nc(C)c(Cc3ccccc3C)c(C)n2n1 | . | . | 0.7 | .
CN(C)c1cc(NCc2ccco2)c2c3c(onc13)-c1ccccc1C2=O | 102.0 | -0.1 | 0.45 | 0.1
CCc1nc2ccc(C(=O)NC3CCCCC3)cc2nc1CC | . | . | -0.3 | .
COc1cc2c(cc1OC)CN(C(=O)c1ccc(Cl)nc1)CC2 | 101.0 | -20.9 | 0 | -9.8
CC(C)NCC(O)COc1cccc2ccccc12 (stereo not given) | 100.0*! | -17.0 | 1.45 | 61.4
N#Cc1cccc(C(c2nnnn2Cc2ccccc2)N2CCCC2)c1 (stereo not given) | 99.0 | 29.2* | 0.5 | -0.8
CN1C(=O)C2(c3ccccc31)C(C(=O)N1CCC3(CC1)OCCO3)CC1CCCN12 (stereo not given) | 101.0 | 7.0 | 1 | 18.9
CCN1C(=O)C(=Cc2ccc(-c3ccc(Br)c(Cl)c3)o2)C(=O)N(CC)C1=S | 99.0 | 3.6 | 1 | 90.3*
CN(Cc1ccccc1)C(=O)COc1ccc(S(=O)(=O)N2CCCC2)cc1 | 100.0 | 40.5* | 0.2 | -3.3
O=S(=O)(CS(=O)(=O)Sc1ccc(Cl)cc1)Sc1ccc(Cl)cc1 | 99.0 | -1.5 | -3.55* | 49.3
CCCCCCCCCCCCCCCCCCc1ccc(C(=O)/C=C/C(=O)O)cc1 | 98.0 | -4.5 | . | 8.8
O=c1[nH]c2ccccc2[nH]1 | 94.0 | 7.9 | -0.3 | -0.7
Cc1ccc(C(=O)N/C(=C/c2ccccc2)C(=O)NCc2ccco2)cc1 | 102.0 | 46.0* | -0.2 | -21.5
O=C(OC1CCCCC1=O)c1ccc(-c2cccc(C(F)(F)F)c2)o1 (stereo not given) | 102.0 | 5.0 | 0.05 | 121.0
Cc1ccc(C(=O)c2sc(Nc3ccc(F)cc3)c(C#N)c2N)cc1 | 77.0* | . | . | .
O=C(N/N=C1/CCS(=O)(=O)c2ccc(F)cc21)c1ccccn1 | 90.0* | 14.6 | 0 | -8.6
CN(C)c1cccc(C(=O)OCc2cc(Cl)cc3c2OCOC3)c1 | 99.0 | 12.0 | -1.25 | 104.1
O=C(CSc1ncccn1)N(c1ccccc1)C1CCS(=O)(=O)C1 (stereo not given) | 106.0 | -17.2 | -0.1 | -0.3
Cc1csc(=Nc2ccccc2F)n1/N=C/c1ccncc1 | 83.0* | -22.0 | -0.3 | 0.6
O=C(OCC1CCNCC1)c1ccc(F)cc1 | 102.0 | 27.3* | 0.95 | 14.2
COC(=O)c1ccc(NC(=O)Cn2cc(OC)c(=O)cc2CN2CCCCC2)cc1 | 104.0 | -7.0 | 0.75 | 1.8
COC(CNC(=S)Nc1cccc(C)c1)OC | 102.0 | -12.3 | -0.55 | -8.7
SMILES | PV pol inh | MenB inh | AID504770 | Mtb MbtI inh
CCN(CC)CCNC(=O)c1ccc2c(=O)n3nc(Nc4ccccc4OC)sc3nc2c1 | 65.0* | . | . | .
CSc1ccc(S(=O)(=O)N(C)C)cc1 | 101.0 | -10.1 | -0.45 | -13.1
Cn1nnnc1SCC(=O)N1c2ccccc2Sc2ccccc21 | 104.0 | -24.0 | 0.2 | -8.9
O=c1[nH]nc(SCc2cccc3ccccc23)c(=O)[nH]1 | 100.0 | -18.8 | 2.8 | 51.2*
CCC(C)N=Cc1c(O)n(-c2ccccc2)c(=O)[nH]c1=O (stereo not given) | 96.0 | -3.0 | -0.65 | 101.8*
O=C(O)CCC(=O)c1ccc(I)cc1 | 101.0 | . | 1.5 | 4.2
O=c1c(=S)[nH]ccn1-c1ccccc1 | 100.0 | 1.1 | -0.6 | 92.6*
CC(C)(C)c1ccc(C(=O)Nc2ccc(-c3nc4ccccc4o3)c(O)c2)cc1 | -10.0* | . | . | .
Fc1ccc2nc(Nc3nc4ccccc4s3)sc2c1 | 104.0 | -46.0 | -0.15 | 4.4
Cc1coc2cc3oc(=O)c(CC(=O)NCc4ccco4)c(C)c3cc12 | 102.0 | 20.6 | 0.35 | 83.3
OC(COc1ccccc1)COc1ccccc1 | 101.0 | -73.3 | -0.7 | -8.9
C=C1c2cccc(O)c2C(O)=C2C(=O)[C@]3(O)C(O)=C(C(N)=O)C(=O)[C@@H](N(C)C)[C@@H]3[C@@H](O)[C@H]12 | 100.0 | 5.2 | -3.35* | -1.2
O=S(=O)(CCc1ccccc1)c1ccccc1 | 100.0 | 26.2* | 1.05 | -2.5
Cc1nn(C)c(C)c1/C=C/C(=O)N1CCN(Cc2cccc(Cl)c2)CC1 | 101.0 | -2.9 | 0.65 | 8.2
N#Cc1cc(-c2ccc(Cl)cc2)no1 | 104.0 | -17.6 | -2.55* | -16.1
CC1(C)Nc2ccccc2C(=O)N1c1ccccc1 | 102.0 | 43.3* | 0.75 | 89.7
CCCOc1ccccc1NC(=O)/C=C/C(N)=O | 100.0 | . | -0.25 | 99.7*
O=c1cc(CSc2ncccn2)nc2sccn12 | 104.0 | -14.5 | 0.75 | 7.8
